Inconclusive results are not listed. The source made the active and inactive calls. Unless noted, calls follow the shape of the dose curve; as a rule, active = well fitted curve in the direction sought with a large enough effect in the repeat runs; inconclusive = weak or mixed curves; inactive = no such curve, though single readings can be large; an effect the other way counts as inactive or inconclusive.

Among the data in PubChem BioAssay (Tox21) are Potency and outcome values, retold here.

Assay [1] deals with Peroxisome proliferator-activated receptor gamma (Homo sapiens) (UniProt P37231). As to the kind of experiment: qHTS assay to identify small molecule antagonists of the peroxisome proliferator-activated receptor gamma (PPARg) signaling pathway (AID 743191; calls by dose curve; also: series mostly up to about 63 µM; nearly all actives have a fitted effect of over 30% in size). Summed up:
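Beta-lactamase reporter under UAS control in HEK293H PPARg-bla cells; compound treatment 17 h at 37C. Read-out: fluorescence intensity after 1 h room-temperature incubation with LiveBLAzer B/G FRET substrate.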
For orientation: In qHTS, concentration-response curves come from the screen itself.

A short description of assay [2]: qHTS assay to identify small molecule antagonists of the peroxisome proliferator-activated receptor gamma (PPARg) signaling pathway - cell viability counter screen (AID 743194). Also: nearly all actives have a fitted effect of over 55% in size. Also: potency is read from the fitted curve at half-maximal effect. The note with it: Potency: co-treated with 50 nM rosiglitazone. Summed up: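 Viability was measured as CellTiter-Glo luminescence in GeneBLAzer PPARg UAS-bla HEK293H cells. These cells had been exposed 17 h at 37 C to compounds together with rosiglitazone at 50 nM final, with the beta-lactamase readout taken in the same wells.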

The nature of assay [3]: qHTS assay for small molecule agonists of the antioxidant response element (ARE) signaling pathway (AID 743202; active = well fitted activation curve with a large enough effect in the signal ratio in the repeat runs, not every such curve was filed as active; the % refers to the signal ratio; also: potency is read from the fitted curve at half-maximal effect). The method in brief:
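Quantitative high-throughput format in HepG2 cells bearing an integrated ARE-beta-lactamase reporter. Compound exposure lasted 16 h at 37 C, and fluorescence was read 2 h after adding LiveBLAzer B/G substrate at room temperature.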

Assay [4] is described as follows: qHTS assay for small molecule agonists of the antioxidant response element (ARE) signaling pathway - cell viability counter screen (AID 743203; calls by dose curve; also: nearly all actives have a fitted effect of over 55% in size; also: potency is read from the fitted curve at half-maximal effect). The method in brief:
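ARE-bla HepG2 cells were plated, rested 5 h at 37C/5% CO2, then exposed to compounds in DMSO for 16 h. Viability was read as CellTiter-Glo luminescence after 30 min at room temperature, in the same wells as the ARE screen.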

Assay [5] in a line: qHTS assay for small molecule activators of the heat shock response signaling pathway - cell viability counter screen (AID 743209). Also: nearly all actives have a fitted effect of over 50% in size. The method in brief:
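HSE-bla HeLa cells plated overnight, then exposed to Tox21 compounds (23 nL in DMSO) for 5 h at 37 C. After the bla reporter read, CellTiter-Glo was added in the same wells and luminescence read after 30 min at room temperature.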

Assay [6] is described as follows: qHTS assay for small molecule activators of the heat shock response signaling pathway (AID 743210; active = well fitted activation curve with a large enough effect in the signal ratio in the repeat runs, with a control signal flat, not every such curve was filed as active; the % refers to the signal ratio;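 also: HeLa cells with beta-lactamase reporter driven by heat shock elements; series mostly up to about 63 µM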). Summed up:
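HeLa HSE-bla cells, overnight plating; cpd in DMSO 5 h, 37 C; LiveBLAzer B/G FRET substrate 2.5 h RT; fluorescence intensity read.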

Assay [7] addresses Peroxisome proliferator-activated receptor delta (Homo sapiens) (UniProt Q03181). The assay is described as follows: qHTS assay to identify small molecule agonists of the peroxisome proliferator-activated receptor delta (PPARd) signaling pathway (AID 743212; calls by dose curve). Summed up: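 HEK293H PPARd-bla cells; 5 h preincubation 37 C/5% CO2; compound (DMSO) 37 C; LiveBLAzer B/G FRET substrate 2 h RT; fluorescence intensity.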

A short description of assay [8]: qHTS assay to identify small molecule antagonists of the peroxisome proliferator-activated receptor delta (PPARd) signaling pathway - cell viability counter screen (AID 743213). Also: nearly all actives have a fitted effect of over 50% in size. Also: potency is read from the fitted curve at half-maximal effect. Summed up:
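CellTiter-Glo was added to PPARd-bla HEK293H wells following 17 h compound treatment in the presence of 300 nM L165041. Luminescence was recorded after 30 min at room temperature.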

Assay [9] can be described thus: qHTS assay to identify small molecule agonists of the farnesoid-X-receptor (FXR) signaling pathway - cell viability counter screen (AID 743218). Also: nearly all actives have a fitted effect of over 45% in size. Also: potency is read from the fitted curve at half-maximal effect. The method in brief: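 FXR-UAS-bla HEK 293T cells exposed to compounds for 16 h at 37C. Cytotoxicity read in the same wells by CellTiter-Glo luminescence after 30 min at room temperature, following the beta-lactamase FRET read.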

Assay [10] is described as follows: qHTS assay to identify small molecule antagonists of the farnesoid-X-receptor (FXR) signaling pathway - cell viability counter screen (AID 743221; active = well fitted cell-killing curve with a large enough effect in the repeat runs, not every such curve was filed as active; also: nearly all actives have a fitted effect of over 50% in size). Summed up:
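Here viability was scored by luminescence after CellTiter-Glo addition to wells already read for beta-lactamase. Prior treatment: compound plus CDCA (50 uM final), 16 h, 37 C, HEK 293T FXR-bla cells.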

In assay [11] the target is Vitamin D3 receptor (Homo sapiens) (UniProt P11473). As to the kind of experiment: qHTS assay to identify small molecule agonists of the vitamin D receptor (VDR) signaling pathway (AID 743222; calls by dose curve). Summed up:
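VDR-bla cells plated 4 h at 37 C, then exposed to compounds for 16 h at 37 C. Beta-lactamase reporter activity measured by fluorescence after 2 h room-temperature loading with LiveBLAzer B/G FRET substrate.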

For assay [12] the target is unchanged. The assay is described as follows: qHTS assay to identify small molecule antagonists of the vitamin D receptor (VDR) signaling pathway (AID 743223; active = well fitted inhibition curve with a large enough effect in the signal ratio in the repeat runs, not every such curve was filed as active; the % refers to the signal ratio). Summed up: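 Inhibition of agonist-driven VDR signalling is scored in VDR-bla cells: 3 nM final 1alpha,25-dihydroxyvitamin D3 plus compound, 16 h at 37C, then beta-lactamase detection by FRET substrate fluorescence after 2 h.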

The nature of assay [13]: qHTS assay to identify small molecule that activate the aryl hydrocarbon receptor (AhR) signaling pathway - cell viability counter screen (AID 743086). Also: nearly all actives have a fitted effect of over 45% in size. Also: potency is read from the fitted curve at half-maximal effect. The method in brief:
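Cytotoxicity counter screen: CellTiter-Fluor signal (30 min, 37 C) in 4000 HepG2 cells/well carrying the DRE-luciferase reporter, following 24 h compound exposure at 37 C.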

A short description of assay [14]: qHTS assay to identify small molecule agonists of the peroxisome proliferator-activated receptor delta (PPARd) signaling pathway - cell viability counter screen (AID 743211). Also: nearly all actives have a fitted effect of over 55% in size. Also: potency is read from the fitted curve at half-maximal effect. The method in brief: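 In the same wells used for beta-lactamase reporter measurement, cytotoxicity is scored by CellTiter-Glo. HEK293H PPARd-bla cells receive compound for 17 h at 37C following a 5 h settling period.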

In assay [15] the target is Peroxisome proliferator-activated receptor gamma (Homo sapiens) (UniProt P37231). As to the kind of experiment: qHTS assay to identify small molecule agonists of the peroxisome proliferator-activated receptor gamma (PPARg) signaling pathway (AID 743094; active = well fitted activation curve with a large enough effect in the signal ratio in the repeat runs, not every such curve was filed as active; the % refers to the signal ratio). The method in brief:
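GeneBLAzer PPARg UAS-bla HEK293H cells were plated, rested 5 h, then exposed to compounds for 17 h at 37C. Beta-lactamase activity was read by LiveBLAzer B/G FRET substrate fluorescence after 1 h at room temperature.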

For assay [16], the target named is Peroxisome proliferator-activated receptor delta (Homo sapiens) (UniProt Q03181). As to the kind of experiment: qHTS assay to identify small molecule antagonists of the peroxisome proliferator-activated receptor delta (PPARd) signaling pathway (AID 743215; active = well fitted inhibition curve with a large enough effect in the signal ratio in the repeat runs, not every such curve was filed as active; the % refers to the signal ratio;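 also: cells stimulated with agonist L165041 at 300 nM final during compound exposure; series mostly up to about 62 µM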). The method in brief:
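PPARd-bla HEK293H cells (UAS-bla reporter) preincubated 5 h, then given compound plus 300 nM final L165041 agonist for 17 h at 37 C. Beta-lactamase activity read by LiveBLAzer B/G FRET substrate fluorescence after 2 h at room temperature.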

In assay [17] the target is Aryl hydrocarbon receptor (Homo sapiens) (UniProt P35869). The assay is described as follows: qHTS assay to identify small molecule that activate the aryl hydrocarbon receptor (AhR) signaling pathway (AID 743085).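 Also: HG2L7.5c1 human HepG2 liver cells with stably integrated DRE-driven firefly reporter; series mostly up to about 70 µM; nearly all actives have a fitted effect of over 15% in size.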 The method in brief: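 Stably transfected human liver carcinoma cells (HG2L7.5c1; 20 DRE-firefly luciferase) were incubated 5 h, dosed, and kept 24 h at 37C. Agonism was scored from increased luciferase luminescence.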

In assay [18] the target is Bile acid receptor (Homo sapiens) (UniProt Q96RI1). As to the kind of experiment: qHTS assay to identify small molecule antagonists of the farnesoid-X-receptor (FXR) signaling pathway (AID 743217; active = well fitted inhibition curve with a large enough effect in the signal ratio in the repeat runs, not every such curve was filed as active; the % refers to the signal ratio). Summed up:
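FXR-UAS-bla HEK 293T cells (beta-lactamase reporter) given compound plus chenodeoxycholic acid (50 uM final), 16 h at 37C. LiveBLAzer B/G FRET substrate added for 2 h at room temperature; fluorescence read.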

The target is the same in assay [19]. As to the kind of experiment: qHTS assay to identify small molecule agonists of the farnesoid-X-receptor (FXR) signaling pathway (AID 743220; active = well fitted activation curve with a large enough effect in the signal ratio in the repeat runs, not every such curve was filed as active; the % refers to the signal ratio). Summed up: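 Beta-lactamase reporter under UAS control in GeneBLAzer FXR HEK 293T cells (5000/well) measured with LiveBLAzer FRET substrate after 2 h at room temperature. Compound exposure lasted 16 h at 37C.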
Assay [20] is described as follows: qHTS assay to identify aromatase inhibitors - cell viability counter screen (AID 743084).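 Also: cells stimulated with testosterone during compound exposure; nearly all actives have a fitted effect of over 55% in size.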

Sequence of Bile acid receptor (Homo sapiens) (Q96RI1 whole entry, looked up): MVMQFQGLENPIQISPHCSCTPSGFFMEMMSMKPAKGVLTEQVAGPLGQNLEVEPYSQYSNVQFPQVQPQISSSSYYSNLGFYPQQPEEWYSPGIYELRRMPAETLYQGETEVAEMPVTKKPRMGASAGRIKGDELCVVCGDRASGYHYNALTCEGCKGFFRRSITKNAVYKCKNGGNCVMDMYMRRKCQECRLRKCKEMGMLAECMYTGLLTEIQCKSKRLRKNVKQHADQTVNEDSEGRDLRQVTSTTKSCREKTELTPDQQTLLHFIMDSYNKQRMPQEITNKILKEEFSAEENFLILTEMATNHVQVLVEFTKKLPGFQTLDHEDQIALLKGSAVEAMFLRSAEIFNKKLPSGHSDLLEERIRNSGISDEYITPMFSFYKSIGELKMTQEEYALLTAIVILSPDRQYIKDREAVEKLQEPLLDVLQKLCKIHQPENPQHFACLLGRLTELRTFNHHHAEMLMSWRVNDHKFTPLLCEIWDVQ
Sequence of Peroxisome proliferator-activated receptor gamma (Homo sapiens) (P37231 whole entry, looked up): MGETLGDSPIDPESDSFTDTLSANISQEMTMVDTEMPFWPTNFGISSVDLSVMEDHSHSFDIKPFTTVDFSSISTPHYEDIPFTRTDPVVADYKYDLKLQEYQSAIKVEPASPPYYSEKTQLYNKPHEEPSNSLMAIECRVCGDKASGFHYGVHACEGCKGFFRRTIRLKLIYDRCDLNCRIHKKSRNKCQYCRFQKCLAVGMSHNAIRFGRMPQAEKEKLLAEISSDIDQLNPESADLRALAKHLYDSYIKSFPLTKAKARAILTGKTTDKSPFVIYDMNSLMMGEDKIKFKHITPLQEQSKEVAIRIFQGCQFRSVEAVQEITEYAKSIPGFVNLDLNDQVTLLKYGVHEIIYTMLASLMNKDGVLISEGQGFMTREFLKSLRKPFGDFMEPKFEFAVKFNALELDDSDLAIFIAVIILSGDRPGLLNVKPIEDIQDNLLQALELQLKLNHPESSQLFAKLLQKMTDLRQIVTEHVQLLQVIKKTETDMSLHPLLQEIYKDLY
Sequence of Vitamin D3 receptor (Homo sapiens) (P11473 whole entry, looked up): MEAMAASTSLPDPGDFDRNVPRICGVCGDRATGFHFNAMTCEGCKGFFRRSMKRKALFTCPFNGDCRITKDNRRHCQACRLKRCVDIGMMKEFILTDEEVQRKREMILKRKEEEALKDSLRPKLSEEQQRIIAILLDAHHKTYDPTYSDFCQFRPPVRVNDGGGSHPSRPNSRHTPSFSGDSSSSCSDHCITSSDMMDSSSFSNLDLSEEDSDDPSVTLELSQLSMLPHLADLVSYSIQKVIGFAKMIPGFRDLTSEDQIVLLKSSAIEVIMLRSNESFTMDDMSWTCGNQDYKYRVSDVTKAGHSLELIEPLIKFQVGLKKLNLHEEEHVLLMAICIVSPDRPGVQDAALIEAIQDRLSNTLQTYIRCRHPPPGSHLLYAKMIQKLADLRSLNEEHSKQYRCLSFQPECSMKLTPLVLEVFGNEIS
Sequence of Peroxisome proliferator-activated receptor delta (Homo sapiens) (Q03181 whole entry, looked up): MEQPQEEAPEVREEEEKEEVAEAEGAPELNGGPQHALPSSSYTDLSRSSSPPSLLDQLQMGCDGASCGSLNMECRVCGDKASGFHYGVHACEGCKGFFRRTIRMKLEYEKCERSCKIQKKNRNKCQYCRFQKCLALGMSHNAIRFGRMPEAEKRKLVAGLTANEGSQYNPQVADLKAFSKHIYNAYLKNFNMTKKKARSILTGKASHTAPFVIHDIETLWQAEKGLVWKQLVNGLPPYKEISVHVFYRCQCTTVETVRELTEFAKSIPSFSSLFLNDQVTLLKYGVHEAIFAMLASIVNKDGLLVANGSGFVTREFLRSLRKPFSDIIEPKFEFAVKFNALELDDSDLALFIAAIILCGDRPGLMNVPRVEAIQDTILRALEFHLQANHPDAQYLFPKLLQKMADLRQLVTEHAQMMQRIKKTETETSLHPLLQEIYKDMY
Sequence of Aryl hydrocarbon receptor (Homo sapiens) (P35869 whole entry, looked up): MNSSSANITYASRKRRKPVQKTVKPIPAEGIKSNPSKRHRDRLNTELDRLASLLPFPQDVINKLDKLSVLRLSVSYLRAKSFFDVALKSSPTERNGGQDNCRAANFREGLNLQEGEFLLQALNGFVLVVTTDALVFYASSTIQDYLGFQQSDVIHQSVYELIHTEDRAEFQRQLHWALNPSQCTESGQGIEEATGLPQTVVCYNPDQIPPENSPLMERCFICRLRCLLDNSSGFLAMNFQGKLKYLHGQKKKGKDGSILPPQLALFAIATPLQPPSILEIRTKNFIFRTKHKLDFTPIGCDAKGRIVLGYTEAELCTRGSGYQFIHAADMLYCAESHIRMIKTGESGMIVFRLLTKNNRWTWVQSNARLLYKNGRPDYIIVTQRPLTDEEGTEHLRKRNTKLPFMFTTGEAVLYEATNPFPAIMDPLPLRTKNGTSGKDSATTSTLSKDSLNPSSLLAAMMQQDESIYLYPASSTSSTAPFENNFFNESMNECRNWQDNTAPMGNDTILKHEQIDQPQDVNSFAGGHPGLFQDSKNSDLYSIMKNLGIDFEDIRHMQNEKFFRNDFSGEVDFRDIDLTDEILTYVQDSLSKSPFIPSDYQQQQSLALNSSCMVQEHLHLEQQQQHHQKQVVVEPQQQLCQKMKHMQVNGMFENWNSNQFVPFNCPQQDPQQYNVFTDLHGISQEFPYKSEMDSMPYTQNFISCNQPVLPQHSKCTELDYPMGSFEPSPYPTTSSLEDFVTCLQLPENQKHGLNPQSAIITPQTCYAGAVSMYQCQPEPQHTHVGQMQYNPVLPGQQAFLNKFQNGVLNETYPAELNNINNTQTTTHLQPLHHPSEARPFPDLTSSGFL

As to `O=C(CBr)Nc1ccc(Cl)cc1C(=O)c1ccccc1F`, the Potency result in assay [1], in [2], in assay [4], in [5], in [8] and in [9] was “inactive” each time. For the same molecule, in assay [10], the Potency result was “inactive”. The Potency in assay [3] was 23.7 µM (active). Further, the molecule was called inactive in assay [6], in assay [7], in assay [11] and in assay [12].
For the molecule `C=CC(=O)NCNC(=O)C=C`, the Potency entry in [13], in [4], in assay [14] and in assay [10] was “inactive” throughout. Moreover, the call in [6] was inactive.
Turning to `CN1C[C@H](CNC(=O)OCc2ccccc2)C[C@@H]2c3cccc4c3c(cn4C)C[C@H]21`, the Potency is 29.8 µM (active) in assay [13]; 26.6 µM (active) in assay [2]; 33.5 µM (active) in [4]; 26.6 µM (active) in [14]; 13.3 µM (active) in [8]; 13.3 µM (active) in assay [9]. Moreover, the Potency result in assay [1] and in assay [5] was “inactive” throughout. The call in assay [6] was inactive.
For `O=C(O)C(F)(F)C(F)(F)C(F)(F)C(F)(F)C(F)(F)C(F)(F)C(F)(F)C(F)(F)C(F)(F)F`, the Potency entry in [13], in [15], in [4], in assay [5], in assay [8] and in assay [16] was “inactive” each time. Further, the Potency entry in assay [9] and in assay [10] was “inactive” each time. In [3], the Potency is 24.3 µM (active). For the same molecule, the outcome in assay [6] and in assay [7] was inactive.
Take `C=CC(=O)OCC(C)O` (stereo not given): the Potency result in [17], in assay [13], in [1], in assay [4], in assay [5] and in assay [14] was “inactive” in each case. Moreover, the Potency result in assay [18] and in [10] was “inactive” throughout. Moreover, in [3], the Potency is 8.91 µM (active). Besides, the outcome in assay [6], in [19] and in assay [11] was inactive.
Take `CC1Sc2c(C(=O)O)c(=O)c3cc(F)c(N4CCNCC4)cc3n21` (stereo not given): the Potency result in [2], in assay [3], in [4], in assay [5], in [8] and in assay [16] was “inactive” each time. Also, the Potency entry in assay [18], in assay [9] and in assay [10] was “inactive” each time. The result in assay [6], in assay [7], in [19] and in assay [11] was inactive.
Regarding `COc1ccc(-c2ccccc2)cc1NNC(=O)OC(C)C`, the Potency entry in [20], in assay [2], in [4] and in [14] was “inactive” each time. Also, the Potency in assay [3] was 16 µM (active). The molecule was classed as inactive in assay [6], in assay [19] and in assay [11].
